Inconclusive results are not listed. Active and inactive are the calls of the source. Calls follow the shape of the dose curve; as a rule, active = well fitted curve in the direction sought with a large enough effect in the repeat runs; inconclusive = weak or mixed curves; inactive = no such curve, though single readings can be large; an effect the other way counts as inactive or inconclusive.
Target: Nuclear receptor subfamily 1 group I member 2 (Rattus norvegicus) (UniProt Q9R1A7)
Assay: Rat pregnane X receptor (rPXR) activation by small molecules, qHTS assay (AID 1346983); also: nearly all actives have a fitted effect of over 20% in size
Conditions: rPXR luciferase reporter cells, One-Glo luminescence, 24 h; max activation: stronger effect = higher value
Outline: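 Cell-based rPXR luciferase reporter assay, 2,000 cells per well, rested 5hr at 37 C before compound addition in DMSO, then 24 hr at 37 C. One-Glo reagent was added and luminescence read after 30 min at room temperature.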
% is scaled to controls: 0 for no effect and ±100 for the full control effect; potency is read from the fitted curve at half-maximal effect.

Sequence of Nuclear receptor subfamily 1 group I member 2 (Rattus norvegicus) (Q9R1A7 whole entry, looked up): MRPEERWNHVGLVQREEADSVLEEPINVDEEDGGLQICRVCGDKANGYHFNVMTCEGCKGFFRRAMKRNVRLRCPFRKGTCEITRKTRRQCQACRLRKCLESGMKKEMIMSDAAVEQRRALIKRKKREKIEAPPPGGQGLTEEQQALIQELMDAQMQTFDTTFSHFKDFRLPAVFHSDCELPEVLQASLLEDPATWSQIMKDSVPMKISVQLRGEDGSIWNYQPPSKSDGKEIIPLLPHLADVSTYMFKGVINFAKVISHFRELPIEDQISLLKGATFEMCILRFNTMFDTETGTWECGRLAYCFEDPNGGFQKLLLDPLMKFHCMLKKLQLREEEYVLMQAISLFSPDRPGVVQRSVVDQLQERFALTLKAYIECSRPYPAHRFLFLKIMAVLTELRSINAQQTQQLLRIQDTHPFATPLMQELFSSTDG

Row | SMILES | max activation | Potency
1 | CNCC[C@H](Oc1cccc2ccccc12)c1cccs1 | -8.93% (inactive) | 
2 | O=C1Nc2ccc(Cl)cc2[C@@](C#CC2CC2)(C(F)(F)F)O1 |  | 28.2 µM (active)
3 | CC(NCCC(c1ccccc1)c1ccccc1)c1ccccc1 (centres undefined) | -19.7% (inactive) | 
4 | COc1ccccc1OCCNCC(O)COc1cccc2[nH]c3ccccc3c12 (centres undefined) | 7.65% (inactive) | 
5 | Cc1c(C)n(Cc2ccccc2)c2ccc(C(=O)OCCN(C)C)cc12 | 1.71% (inactive) | 
6 | O[C@@H](c1cc(C(F)(F)F)nc2c(C(F)(F)F)cccc12)[C@H]1CCCCN1 | -16.9% (inactive) | 
7 | COC(=O)C1=C(C)NC(C)=C(C(=O)OCCCN2CCC(c3ccccc3)(c3ccccc3)CC2)C1c1cccc([N+](=O)[O-])c1 (centres undefined) |  | 5.01 µM (active)
8 | CCOC(=O)C1=C(C)NC(C)=C(C(=O)OCC)C1c1ccccc1/C=C/C(=O)OC(C)(C)C |  | 3.55 µM (active)
9 | S=P(N1CC1)(N1CC1)N1CC1 | -4.01% (inactive) | 
10 | Cc1cccc(C)c1NC(=O)CN1CCN(CCCC(c2ccc(F)cc2)c2ccc(F)cc2)CC1 | 3.4% (inactive) | 

Target: Nuclear receptor subfamily 1 group I member 2 (Homo sapiens) (UniProt O75469)
Assay: CYP3A4 induction through human pregnane X receptor (PXR) by small molecules, qHTS assay (AID 1346984); also: nearly all actives have a fitted effect of over 40% in size
Conditions: DPX-2 HepG2 PXR, CYP3A4-luciferin luminescence, 24 h; series mostly up to 46.1 µM
Outline: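 Steps: seed DPX-2 cells, 5 hr at 37C; pin-transfer compounds; 24 hr at 37C; add Luciferin-IPA (3uM final), 3 hr at 37C; add One-Glo, 30 min RT; read luminescence.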

Row | SMILES | Potency
11 | CN1CCN(C2Cc3ccccc3Sc3ccc(Cl)cc32)CC1 (centres undefined) | 31.6 µM (active)
12 | Cc1c(C)n(Cc2ccccc2)c2ccc(C(=O)OCCN(C)C)cc12 | 3.98 µM (active)
13 | CCOC(=O)C1=C(C)NC(C)=C(C(=O)OCC)C1c1ccccc1/C=C/C(=O)OC(C)(C)C | inactive
14 | S=P(N1CC1)(N1CC1)N1CC1 | inactive
15 | Cc1cccc(C)c1NC(=O)CN1CCN(CCCC(c2ccc(F)cc2)c2ccc(F)cc2)CC1 | inactive

Target: Cytochrome P450 2D6 (Homo sapiens) (UniProt P10635)
Sequence (P10635 whole entry, looked up): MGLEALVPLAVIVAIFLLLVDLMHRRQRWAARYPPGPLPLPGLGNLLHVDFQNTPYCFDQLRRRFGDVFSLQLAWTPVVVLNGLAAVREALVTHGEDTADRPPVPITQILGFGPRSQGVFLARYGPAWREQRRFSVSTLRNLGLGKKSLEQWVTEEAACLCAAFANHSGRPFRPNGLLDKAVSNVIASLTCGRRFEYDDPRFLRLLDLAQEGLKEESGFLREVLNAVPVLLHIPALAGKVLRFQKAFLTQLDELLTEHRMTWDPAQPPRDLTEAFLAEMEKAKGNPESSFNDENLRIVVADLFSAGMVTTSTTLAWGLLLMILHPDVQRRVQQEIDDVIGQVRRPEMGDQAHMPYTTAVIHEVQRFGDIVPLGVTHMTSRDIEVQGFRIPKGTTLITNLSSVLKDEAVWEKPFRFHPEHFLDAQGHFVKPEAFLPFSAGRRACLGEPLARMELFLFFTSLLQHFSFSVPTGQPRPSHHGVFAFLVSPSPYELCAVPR
Assay: Cytochrome P450 Family 2 Subfamily D Member 6 (CYP2D6) small molecule antagonists: luciferase reporter qHTS assay (AID 1671196); also: nearly all actives have a fitted effect of over 50% in size
Conditions: P450-Glo CYP2D6 enzyme assay, luciferin luminescence, 1 h; series mostly up to 115 µM
Outline: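 P450-Glo format: CYP2D6 converts a proluciferin substrate to luciferin in an NADPH-driven reaction lasting 1 h at room temperature. Light output, proportional to CYP2D6 activity, reflects interference by test chemicals.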

Row | SMILES | Potency
16 | Brc1ccccc1-c1ccccc1 | 75.4 µM (active)
17 | CC(=O)C=O | inactive
18 | O=C1Nc2ccc(Cl)cc2[C@@](C#CC2CC2)(C(F)(F)F)O1 | inactive
19 | CC(C)OC(=O)c1cc(C(=O)OC(C)C)cc([N+](=O)[O-])c1 | 6.87 µM (active)
20 | Cc1cc2c(C(C)C)c(O)c(O)c(C=O)c2c(O)c1-c1c(C)cc2c(C(C)C)c(O)c(O)c(C=O)c2c1O | inactive
21 | N#CSCSc1nc2ccccc2s1 | 10 µM (active)
22 | Cc1oc(-c2ccccc2)nc1CCOc1ccc(C[C@H](Nc2ccccc2C(=O)c2ccccc2)C(=O)O)cc1 | inactive
23 | CC(C(O)c1ccccc1)N(C)CCOC(c1ccccc1)c1ccccc1 (centres undefined) | 0.174 µM (active)
24 | CCCCCCCCCCCCCOP(=O)(O)O | inactive
25 | CN(C)CCCN1c2ccccc2Sc2ccc(C(F)(F)F)cc21 | 0.617 µM (active)
26 | CN1CCN(C2Cc3ccccc3Sc3ccc(Cl)cc32)CC1 (centres undefined) | 0.347 µM (active)
27 | Clc1cc(Cl)c(-c2c(Cl)c(Cl)cc(Cl)c2Cl)cc1Cl | inactive
28 | COC(=O)NCCC[Si](OC)(OC)OC | inactive
29 | O=C1NC2CCCCN2C12CCN(CCCN1c3ccccc3CCc3ccc(Cl)cc31)CC2 (centres undefined) | 7.76 µM (active)
30 | CC(NCCC(c1ccccc1)c1ccccc1)c1ccccc1 (centres undefined) | 0.219 µM (active)
31 | COc1ccccc1OCCNCC(O)COc1cccc2[nH]c3ccccc3c12 (centres undefined) | 1.55 µM (active)
32 | CC=O | 8.34 µM (active)
33 | CC(C)c1cccc(C(C)C)c1N1C(=O)c2ccc(O)cc2C1=O | 31.7 µM (active)
34 | CCCCCCOc1cc(C)c(O)c(C)c1C | 25.5 µM (active)
35 | C[C@]12CC[C@H]3C(=CCc4cc(O)ccc43)[C@@H]1CCC2=O | inactive
36 | S=P(N1CC1)(N1CC1)N1CC1 | 48.6 µM (active)
37 | CCCCCCC(C)Nc1ccc(Nc2ccccc2)cc1 (centres undefined) | 28.3 µM (active)
38 | CCc1ccc(O)c(C(C)(C)C)c1 | inactive
39 | Cc1cccc(C)c1NC(=O)CN1CCN(CCCC(c2ccc(F)cc2)c2ccc(F)cc2)CC1 | 2.45 µM (active)

Target: Cytochrome P450 2C19 (Homo sapiens) (UniProt P33261)
Sequence (P33261 whole entry, looked up): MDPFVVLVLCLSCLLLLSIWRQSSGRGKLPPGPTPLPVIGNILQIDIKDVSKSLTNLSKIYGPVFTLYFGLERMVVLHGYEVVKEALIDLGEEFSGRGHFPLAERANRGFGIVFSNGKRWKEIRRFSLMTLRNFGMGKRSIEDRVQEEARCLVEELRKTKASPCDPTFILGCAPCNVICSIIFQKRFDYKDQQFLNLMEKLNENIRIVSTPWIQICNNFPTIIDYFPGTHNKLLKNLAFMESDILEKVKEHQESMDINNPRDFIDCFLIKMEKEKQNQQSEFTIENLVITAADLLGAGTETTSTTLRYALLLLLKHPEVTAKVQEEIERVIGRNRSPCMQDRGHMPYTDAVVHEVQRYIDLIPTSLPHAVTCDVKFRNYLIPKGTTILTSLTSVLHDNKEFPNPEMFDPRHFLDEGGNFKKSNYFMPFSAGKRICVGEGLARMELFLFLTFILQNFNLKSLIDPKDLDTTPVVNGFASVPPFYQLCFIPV
Assay: Cytochrome P450 Family 2 Subfamily C Member 19 (CYP2C19) small molecule antagonists: luciferase reporter qHTS assay (AID 1671197); also: nearly all actives have a fitted effect of over 65% in size
Conditions: P450-Glo CYP2C19 enzyme, luciferin luminescence, 1 h; series mostly up to 115 µM
Outline: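 Light output is proportional to CYP2C19 activity: proluciferin substrate is converted to luciferin, then detected by a luciferin detection reagent that also stops the 1 h, 37C NADPH-driven reaction. Ketoconazole serves as positive control.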

Row | SMILES | Potency
40 | CC(=O)C=O | inactive
41 | O=C1Nc2ccc(Cl)cc2[C@@](C#CC2CC2)(C(F)(F)F)O1 | 11 µM (active)
42 | CCN(CC)CCOC(=O)C1(C2CCCCC2)CCCCC1 | inactive
43 | CC(C)OC(=O)c1cc(C(=O)OC(C)C)cc([N+](=O)[O-])c1 | 0.0816 µM (active)
44 | CC(C)(c1cc(Br)c(OCCO)c(Br)c1)c1cc(Br)c(OCCO)c(Br)c1 | 6.94 µM (active)
45 | N#CSCSc1nc2ccccc2s1 | 39.9 µM (active)
46 | CC(C(O)c1ccccc1)N(C)CCOC(c1ccccc1)c1ccccc1 (centres undefined) | 7.76 µM (active)
47 | CCCCCCCCCCCCCOP(=O)(O)O | 79.6 µM (active)
48 | CN(C)CCCN1c2ccccc2Sc2ccc(C(F)(F)F)cc21 | 4.36 µM (active)
49 | CN1CCN(C2Cc3ccccc3Sc3ccc(Cl)cc32)CC1 (centres undefined) | 11 µM (active)
50 | Clc1cc(Cl)c(-c2c(Cl)c(Cl)cc(Cl)c2Cl)cc1Cl | inactive
51 | Cc1ccc(-n2[nH]c(C)c(N=Nc3cccc(-c4cccc(C(=O)O)c4)c3O)c2=O)cc1C | inactive
52 | COC(=O)NCCC[Si](OC)(OC)OC | inactive
53 | CC(NCCC(c1ccccc1)c1ccccc1)c1ccccc1 (centres undefined) | 4.36 µM (active)
54 | COc1ccccc1OCCNCC(O)COc1cccc2[nH]c3ccccc3c12 (centres undefined) | 5.49 µM (active)
55 | Cc1c(C)n(Cc2ccccc2)c2ccc(C(=O)OCCN(C)C)cc12 | 15.5 µM (active)
56 | CC(C)c1cccc(C(C)C)c1N1C(=O)c2ccc(O)cc2C1=O | 39.9 µM (active)
57 | CCOC(=O)C1=C(C)NC(C)=C(C(=O)OCC)C1c1ccccc1/C=C/C(=O)OC(C)(C)C | 4.9 µM (active)
58 | Oc1ccc(-c2ccccc2)c(Cl)c1 | 22.4 µM (active)
59 | CCCCCCOc1cc(C)c(O)c(C)c1C | 2.02 µM (active)
60 | C[C@]12CC[C@H]3C(=CCc4cc(O)ccc43)[C@@H]1CCC2=O | 31.7 µM (active)
61 | S=P(N1CC1)(N1CC1)N1CC1 | 9.42 µM (active)
62 | CCCCCCC(C)Nc1ccc(Nc2ccccc2)cc1 (centres undefined) | 5.03 µM (active)
63 | CCc1ccc(O)c(C(C)(C)C)c1 | 17.8 µM (active)
64 | Cc1cccc(C)c1NC(=O)CN1CCN(CCCC(c2ccc(F)cc2)c2ccc(F)cc2)CC1 | 43.6 µM (active)
